Assay outcomes as filed in PubChem.
Hits are enriched below; roughly 3.6% of the tested compounds scored in any of these assays.
Pf apPOL block: Pf-apPOL DNA polymerase inhibition; Recombinant Pf-apPOL, molecular beacon fluorescence, 1.5 h; AID 1794808; inhibition, % at 10 µM; 0.25% of 210,000 active
mHTT CaM bind: inhibitors of human mutant huntingtin-calmodulin interaction; P42858; inhibition, % at 15 µM; 3.6% of 190,000 active; AlphaScreen His-mHTT/GST-CaM binding, luminescence;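 also: 0% = both proteins with DMSO and 100% = one protein alone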
An asterisk follows results filed as active; i = inactive; . = no result shown; ! = not active in a repeat. Rule as the data show it: active = inhibition above about 50%; inactive = the rest.

SMILES	Pf apPOL block	mHTT CaM bind
CC(NC(=O)C1CCN(c2ccc(Cl)cc2)C1=O)c1ccccc1 (configuration not stated)	-1	5
O=C(NCC(O)C1CCCCC1)c1ccc2c(c1)OCO2 (configuration not stated)	0	-6
COc1cccc(/C=C2/SC(=Nc3cc(C)cc(C)c3)NC2=O)c1O	4	52*
O=C(O)C(Cc1ccccc1)N1C(=O)c2cccc([N+](=O)[O-])c2C1=O (configuration not stated)	-6	-1
Cc1noc(-c2ccc(NC(=O)CSc3ccc(F)cc3)cc2)n1	2	-24
O=[N+]([O-])c1ccc(Nc2nc(-c3ccccn3)cs2)cc1	5	48
CCNC(=O)c1nnn(-c2cccc(Cl)c2)c1-c1cccnc1	2	-6
CS(=O)CC(O)(c1ccc(Cl)cc1)c1ccc(Cl)cc1 (configuration not stated)	0	.
CCN1CCN(Cc2c(O)ccc3c2OC(=CC=Cc2ccccc2)C3=O)CC1	-6	40
O=[N+]([O-])c1ccc(Sc2cccc3cccnc23)c2ncccc12	-8	4
Oc1ccc(Br)cc1/C=N/n1cnnc1	.	i
COc1ccc(N2C(=O)NC3CC2(C)Oc2ccc(Br)cc23)cc1Cl (configuration not stated)	-6	7
CC(C)CN(CC(C)C)S(=O)(=O)c1ccc(C(=O)Nc2nc(-c3ccccn3)cs2)cc1	-4	52*
COc1ccc(-c2nc3cccnc3n2C2CCN(C(=O)c3cc(F)cc(F)c3)C2)cc1 (configuration not stated)	0	53*
O=C1NC(=O)N(Cc2ccco2)C(=O)/C1=C/c1cn(CCOc2ccccc2F)c2ccccc12	1	18
COc1ccc(C(=O)NC(c2ccc(OC)c(OC)c2)c2cc(Cl)c3cccnc3c2O)cc1 (configuration not stated)	2	72*
CCOc1cccc(=NCc2ccccc2)c2c(C)[nH]c(C)c12	0	76*
CC1C(=O)N(Cc2cn(CC3CCCCC3)nn2)CCS(=O)(=O)N1Cc1ccc(-c2ccccc2)cc1 (configuration not stated)	0	73*
Cn1nc(CNC(=O)c2ccc(F)c(F)c2)c2ccccc21	6	-8
O=C1C(=O)N(CCc2ccccc2)c2ccc(Cl)cc21	-4	34
Cc1cc(Cl)ccc1OC(C)C(=O)N1CCN(c2ccc([N+](=O)[O-])cc2)CC1 (configuration not stated)	55*	3
O=C(Nc1ncn[nH]1)c1cccc(Br)c1	1	7
O=C(NCc1csc(C2CCN(C(=O)c3ccc(F)cc3F)CC2)n1)C1CCC1	-4	-13
CCc1cccc2c3c([nH]c12)CCC(NC(=O)C(C)CC)C3 (configuration not stated)	26	42
O=C(CC1(O)C(=O)N(Cc2ccc(Cl)cc2)c2ccccc21)c1ccc([N+](=O)[O-])cc1 (configuration not stated)	-9	86*
SMILES	Pf apPOL block	mHTT CaM bind
Cc1cc(Cl)ccc1N(CC(=O)O)S(C)(=O)=O	-4	-1
O=C(c1ccccc1Br)N1CCC(c2nnc(-c3ccc(F)cc3)o2)CC1	-3	-8
O=C(O)c1cccc(Oc2c(Cl)cccc2[N+](=O)[O-])c1	-6	1
COc1c(O)ccc(C2Oc3ccccc3C3CC(c4cccs4)=NN32)c1[N+](=O)[O-] (configuration not stated)	0	55*
CC(C(=O)Nc1ccc(Cl)cc1O)N1C(=O)c2ccccc2C1=O (configuration not stated)	-5	4
COc1ccc(C2CC(O)(c3ccccc3)Oc3cc(C)c(Cl)c(C)c32)cc1 (configuration not stated)	-3	89*
Clc1ccccc1N1CCN(C/C=C/c2ccccc2)CC1	-2	62*
Clc1cccc(-n2nnnc2SCc2nn[nH]n2)c1	3	2
COc1ccc(CNc2nc3ccccc3[nH]2)c(OC)c1	-2	6
O=S(=O)(c1cccc(Cl)c1)N1CCN(Cc2noc3ccccc23)CC1	-2	-19
CC(C)NC(=O)c1c2c(nc3ccc(F)cc13)CCCC2	2	4
O=C(Nc1ccc(F)cc1)c1ccc(C(=O)Nc2ccc(F)cc2)cc1	-3	-1
CCCCOc1cccc(NC(=O)CSc2cccc3cccnc23)c1	0	0
O=C(Nc1nc(-c2ccccc2)cs1)c1ccncc1	-13	8
O=C(O)c1cc(-c2ccccc2)nc2ccccc12	-1	-2
COC(=O)c1ccc(Oc2coc3c4c(ccc3c2=O)OCN(Cc2ccc(OC)cc2)C4)cc1	-18	19
O=C1C2=C(Nc3ccccc3SC2c2ccccc2)c2ccccc21 (configuration not stated)	.	73*
CCn1c(=O)c(-c2ccc(C(=O)Nc3cccc(C)c3)cc2)nc2cccnc21	-3	29
COc1ccc(N=C2C(=O)Nc3ccc(Br)cc32)cc1	5	26
Cc1cccc(-n2nc3c(c2NC(=O)c2ccco2)CSC3)c1	2	72*
O=[N+]([O-])c1cccc(C2Nc3c(cccc3C(F)(F)F)C3C=CCC32)c1 (configuration not stated)	1	58*
O=C(c1cccc(F)c1)N1CCCC2(CC(c3ccccc3)=CO2)C1 (configuration not stated)	-4	100*
COc1ccc(OC)c(NC(=O)c2c(NCc3cccc(F)c3)sc3c2CCC3)c1	-16	73*
